Here are results for eight molecules from PubChem BioAssay (NCI).

About 83,000 compounds went through this panel and 20% of them were active in at least one assay; those are over-represented in the sample as a whole.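 Percent growth is the endpoint: 0 to 100 indicates growth inhibition (40 means 60% inhibition), 0 means no net growth, and negative values indicate cell death.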 Values without a mark were called inactive. Calls of active or inactive are those of the source. How the source made its calls: active means growth percent below 10; inactive means the rest.

Some test systems named below: NCI-H23 lung; NCI-H226 lung; NCI-H322M lung; HOP-62 NSCLC; NCI-H460 lung; HOP-92 NSCLC; NCI-H522 lung; A549/ATCC NSCLC; 786-0 renal; COLO 205 colon; DU-145 prostate; K-562 leukemia; MALME-3M melanoma; MDA-MB-231 breast; RXF 393 renal; SF-268 CNS; SF-295 CNS; SF-539 CNS; UACC-257 melanoma; M14 melanoma.
What all share (assay): NCI-60 one-dose screen, 48 h (100 = growth as untreated, 0 = no growth, -100 = all killed)
Conditions in all cases: 10 µM unless noted

`O=C1NC(=O)C(=Cc2cc(-c3ccc(Cl)cc3)n(-c3ccccc3)n2)C(=O)N1`: the growth in the assay on NCI-H23 lung was 99.3%; with NCI-H226 lung it was 82.5%; in the assay on NCI-H322M lung, 94%; in the assay on HOP-62 NSCLC, 99.4%; with NCI-H460 lung, 98.6%; with HOP-92 NSCLC, 94.4%. The growth in the assay with NCI-H522 lung is 103%; in the assay on A549/ATCC NSCLC, 97.4%; in the assay on 786-0 renal, 82.5%; in the assay with COLO 205 colon it was 108%; in the assay with DU-145 prostate it was 105%; with K-562 leukemia it was 90.6%. In addition, the growth in the assay on MALME-3M melanoma is 99.2%; with MDA-MB-231 breast, 99.8%; in the assay on RXF 393 renal, 86%; in the assay on SF-268 CNS it was 105%; in the assay on SF-295 CNS, 93.8%; in the assay on SF-539 CNS, 96.5%. The growth with UACC-257 melanoma is 101%; with M14 melanoma, 93.1%.
Regarding `COc1ccc(-c2cc(-c3ccc(N(C)C)cc3)nc(NC(=O)c3cccnc3)n2)cc1`, the growth in the assay on NCI-H23 lung was 105%; with NCI-H226 lung it was 98.8%; with NCI-H322M lung, 93%; in the assay with HOP-62 NSCLC, 100%; in the assay on NCI-H460 lung, 96.1%; with HOP-92 NSCLC it was 124%. Also, the growth in the assay with NCI-H522 lung is 93%; with A549/ATCC NSCLC it was 105%; in the assay on 786-0 renal it was 103%; with COLO 205 colon it was 104%; in the assay with DU-145 prostate it was 99.5%; in the assay on K-562 leukemia it was 93.3%. The growth in the assay with MALME-3M melanoma was 120%; in the assay on MDA-MB-231 breast, 93.8%; with RXF 393 renal, 107%; in the assay with SF-268 CNS, 90.6%; with SF-295 CNS, 104%; in the assay on SF-539 CNS it was 94.3%. For the same molecule, the values for the growth with UACC-257 melanoma and with M14 melanoma were 120% and 124%, respectively.
For `CCN(CC)CCCNC(=O)c1c2c(n3ccccc13)C(=O)c1ncccc1C2=O`, the growth in the assay on NCI-H23 lung is -38.7% (active); in the assay on NCI-H226 lung, -34.9% (active); in the assay on NCI-H322M lung, -49% (active); in the assay on HOP-62 NSCLC, -69% (active); in the assay with NCI-H460 lung it was -44.4% (active); with HOP-92 NSCLC, -47.1% (active). Moreover, the growth with NCI-H522 lung was -79% (active); with A549/ATCC NSCLC it was -65.3% (active); with 786-0 renal, 3.22% (active); in the assay on COLO 205 colon, -95.6% (active); in the assay on DU-145 prostate, -94.9% (active); in the assay on K-562 leukemia, -33.7% (active). Moreover, the growth in the assay on MALME-3M melanoma was -93% (active); in the assay on MDA-MB-231 breast, -0.531% (active); with RXF 393 renal, -35.9% (active); in the assay with SF-268 CNS it was -3.91% (active); in the assay on SF-295 CNS, -22.1% (active); with SF-539 CNS, -63% (active). For the same molecule, the growth is -90.1% (active) in the assay with UACC-257 melanoma and -84.1% (active) in the assay with M14 melanoma.
`O=C1c2ccccc2C(=O)c2cc(Cn3c[n+](Cc4ccc5ccccc5c4)c4ccccc43)ccc21`: the growth with NCI-H23 lung is 56.5%; in the assay on NCI-H226 lung it was 63.9%; in the assay with NCI-H322M lung it was 75.4%; in the assay on HOP-62 NSCLC it was 76.2%; in the assay on NCI-H460 lung it was 63.4%; in the assay on HOP-92 NSCLC, 15.6%. Moreover, the growth in the assay with NCI-H522 lung was 34.1%; in the assay on A549/ATCC NSCLC it was 91%; in the assay with 786-0 renal, 61.2%; in the assay on COLO 205 colon, 24.4%; in the assay with DU-145 prostate, 83.1%; with K-562 leukemia it was 17.6%. For the same molecule, the growth in the assay with MALME-3M melanoma is 48%; in the assay with MDA-MB-231 breast, 26.2%; with RXF 393 renal, 62.6%; with SF-268 CNS, 49.3%; in the assay with SF-295 CNS, 82.2%; in the assay on SF-539 CNS it was 70.6%. Moreover, the growth in the assay with UACC-257 melanoma is 42.9%; in the assay on M14 melanoma, 38.7%.
Take `COc1ccc(C2CC(=O)Oc3c(OC)c4c(c(OC)c32)OCO4)cc1` (stereo not given): the growth is 98.1% in the assay on NCI-H23 lung; 112% with NCI-H226 lung; 90.1% in the assay with NCI-H322M lung; 84.9% in the assay with HOP-62 NSCLC; 107% in the assay on NCI-H460 lung; 101% in the assay with HOP-92 NSCLC. The growth in the assay on NCI-H522 lung is 85.7%; in the assay with A549/ATCC NSCLC, 97.6%; in the assay with 786-0 renal, 100%; in the assay on COLO 205 colon it was 103%; with DU-145 prostate, 112%; with K-562 leukemia it was 61.1%. The growth with MALME-3M melanoma was 94.5%; with MDA-MB-231 breast it was 100%; with RXF 393 renal, 99.6%; in the assay with SF-268 CNS it was 99.3%; in the assay with SF-295 CNS it was 102%; with SF-539 CNS it was 98.6%. In addition, the growth with UACC-257 melanoma is 101%; in the assay with M14 melanoma, 98.8%.
Turning to `O=CN1N=C(c2cccc(Nc3ccncc3)c2)CC1c1ccc2c(c1)OCO2` (stereo not given), the growth with NCI-H23 lung is 89.7%; with NCI-H226 lung, 85.7%; in the assay on NCI-H322M lung it was 99.4%; in the assay with HOP-62 NSCLC it was 80.2%; with NCI-H460 lung, 105%; with HOP-92 NSCLC, 73.4%. The growth in the assay with NCI-H522 lung was 83.3%; in the assay with A549/ATCC NSCLC it was 83.8%; in the assay on 786-0 renal it was 95.3%; with COLO 205 colon, 113%; in the assay on DU-145 prostate it was 104%; in the assay on K-562 leukemia, 64.7%. For the same molecule, the growth in the assay with MALME-3M melanoma was 86.7%; in the assay on MDA-MB-231 breast it was 103%; in the assay with RXF 393 renal, 100%; in the assay on SF-268 CNS, 91.9%; in the assay on SF-295 CNS, 91.9%; with SF-539 CNS it was 95.3%. The growth in the assay on UACC-257 melanoma was 80.1%; with M14 melanoma, 96.4%.
As for `COC(=O)[C@H](C)NC(=O)c1ccc(NC(=O)c2[nH]c(C)c(Cl)c2Cl)c(OCCN)c1`, the growth is 106% with NCI-H23 lung; 112% with NCI-H226 lung; 101% in the assay with NCI-H322M lung; 106% in the assay on HOP-62 NSCLC; 105% in the assay on NCI-H460 lung; 101% in the assay on HOP-92 NSCLC. Besides, the growth in the assay with NCI-H522 lung is 107%; in the assay with A549/ATCC NSCLC it was 98.1%; in the assay with 786-0 renal, 98.6%; with COLO 205 colon, 104%; with DU-145 prostate, 104%; in the assay on K-562 leukemia, 66.7%. Further, the growth is 113% with MALME-3M melanoma; 103% in the assay with MDA-MB-231 breast; 115% in the assay on RXF 393 renal; 96.3% with SF-268 CNS; 102% in the assay on SF-295 CNS; 101% in the assay with SF-539 CNS. The growth was 104% with UACC-257 melanoma and 119% in the assay on M14 melanoma.
In the case of `COc1cc(/C=C2\C(=O)N(CCOc3cc(O)c4c(=O)cc(-c5ccccc5)oc4c3)c3ccccc32)cc(OC)c1O`, the growth in the assay with NCI-H23 lung was 77.6%; in the assay on NCI-H226 lung it was 90.4%; with NCI-H322M lung, 90.7%; with HOP-62 NSCLC, 68.7%; in the assay on NCI-H460 lung, 66.1%; in the assay with HOP-92 NSCLC it was 80.5%. For the same molecule, the growth in the assay on NCI-H522 lung was 60.1%; in the assay on A549/ATCC NSCLC, 85%; in the assay with 786-0 renal it was 75.6%; with COLO 205 colon, 93.3%; in the assay on DU-145 prostate it was 94%; in the assay on K-562 leukemia, 22.6%. Besides, the growth is 77.6% with MALME-3M melanoma; 64.2% in the assay with MDA-MB-231 breast; 85.9% with RXF 393 renal; 70.6% in the assay with SF-268 CNS; 86.6% in the assay on SF-295 CNS; 69.9% with SF-539 CNS. In addition, the growth is 104% in the assay with UACC-257 melanoma and 28.1% in the assay on M14 melanoma.
